# Bioassay records (PubChem)
# NPC1 prom act: qHTS Assay for NPC1 Promoter Activators | Huh7 NPC1 promoter luciferase reporter, 24 h | Potency, µM (series often up to 9.22 µM), for inactives: top-dose activation, actives largely listed as activators | actives 2.4% (n = 320,000) | AID 485313, 2010; further: % of control where 0% means no effect; nearly all actives have a fitted effect of over 60% in size
#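 In 1536-well qHTS, Huh7 cells harboring an NPC1 promoter–luciferase construct received compound for 24 h; activation was quantified by luminescence following luciferase reagent addition.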
# SMN2 splice up: qHTS Assay for Enhancers of SMN2 Splice Variant Expression | Potency, µM (titrated, usually from 46.1 µM), for inactives: top-dose activity change, positive = activation, hits mostly activators | actives 2.8% (n = 210,000) | HEK293 SMN2-luciferase splicing reporter, luminescence, 30-36 h; further: % of control where 0% means no effect; nearly all actives have a fitted effect of over 55% in size
#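 HEK293 cells carry an SMN2 […]–luciferase reporter in which exon 7 inclusion puts luciferase in frame. Cells were plated 10-12 h before compound addition, then incubated 30-36 h at 37C. ONE-Glo luminescence was read; sodium butyrate at 4.5 mM final served as control.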
# Rab9 promoter act: qHTS Assay for Rab9 Promoter Activators | Huh7 Rab9 promoter-luciferase reporter, luminescence, 24 h | Potency, µM (titrated, usually from 9.22 µM), inactives show at the top dose activation, negative = inhibition, usual class: activators | actives 2.8% (n = 320,000) | AID 485297, 2010; further: % of control where 0% means no effect; nearly all actives have a fitted effect of over 60% in size
#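 Promoter activation is measured as luciferase luminescence in Huh7 cells stably transfected with a Rab9 promoter–luciferase construct, following 24 h compound exposure at 37 °C and 10 min reagent incubation at ambient temperature.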
# FLuc modulator: qHTS profiling assay for firefly luciferase inhibitor/activator using purifed enzyme and Km concentrations of substrates (counterscreen for miR-21 project) | Luciferin 4-monooxygenase (Photinus pyralis), P08659 | purified FLuc, Km substrates, luminescence inhibition | Potency, µM (highest dose often 57.5 µM), for the others: at the top dose activity change, negative = inhibition, usual class: inhibitors | actives 6.9% (n = 360,000);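 further: plate controls were vehicle for no effect and reference inhibitor for full effect; nearly all actives have a fitted effect of over 55% in size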
# Target sequence (P08659 whole entry, looked up): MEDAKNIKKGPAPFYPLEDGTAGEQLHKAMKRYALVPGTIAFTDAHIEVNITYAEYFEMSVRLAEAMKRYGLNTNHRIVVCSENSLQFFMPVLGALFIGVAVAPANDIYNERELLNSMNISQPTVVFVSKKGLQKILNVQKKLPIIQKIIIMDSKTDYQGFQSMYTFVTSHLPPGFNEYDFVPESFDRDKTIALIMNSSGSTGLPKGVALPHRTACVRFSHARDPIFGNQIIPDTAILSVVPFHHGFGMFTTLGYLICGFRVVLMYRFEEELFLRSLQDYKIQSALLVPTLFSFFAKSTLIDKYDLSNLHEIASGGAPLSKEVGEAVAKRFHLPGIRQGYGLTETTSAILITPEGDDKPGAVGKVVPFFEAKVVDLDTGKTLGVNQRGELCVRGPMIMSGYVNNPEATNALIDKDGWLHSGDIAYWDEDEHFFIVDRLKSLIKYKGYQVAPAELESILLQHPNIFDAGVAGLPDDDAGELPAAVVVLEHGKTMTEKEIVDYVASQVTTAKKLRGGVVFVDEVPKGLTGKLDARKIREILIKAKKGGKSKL
#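 Purified P. pyralis luciferase, 10 nM final, with Km-level 10 uM D-luciferin and 10 uM ATP in 50 mM Tris acetate pH 7.5, 10 mM Mg acetate, 0.01% Tween-20, 0.05% BSA; 6-point qHTS titration about 60 µM downward; luminescence read.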
# ELG1 genotoxic: qHTS screen for small molecules that induce genotoxicity in human embryonic kidney (HEK293T) cells expressing luciferase-tagged ELG1; HEK293T ELG1-luciferase reporter, luminescence, 16 h; Potency, µM (titrated, usually from 46 µM), inactives show at the top dose activity change, positive = activation, actives largely listed as activators; actives 1.3% (n = 330,000); further: % of control where 0% means no effect; nearly all actives have a fitted effect of over 60% in size
#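 After overnight (16 hr) compound treatment at 37 °C, ELG1-luciferase HEK293T cells were lysed with ONE-Glo; luminescence quantified 30 min later at room temperature.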
# Luc counter: Counterscreen for Luciferase (Kinase-Glo TM) Inhibition; Luciferin 4-monooxygenase (Photuris pensylvanica), Q27757; Kinase-Glo luciferase, ATP luminescence, 8 min; Potency, µM (highest dose often 38.3 µM), without a hit: at the highest dose activity change, negative = inhibition, most hits filed as inhibitors; actives 0.28% (n = 200,000); further: on the % scale 0 is the no-effect control and ±100 the full control effect; nearly all actives have a fitted effect of over 60% in size
#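 Compounds were added to a substrate mix at pH 7.2 (50 mM imidazole, 10 uM ATP, within the enzyme's linear range), followed by Kinase-Glo detection reagent; luminescence was measured after 8 minutes at ambient temperature.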
# The depositor's hits bear a star; ? = inconclusive; / = no result given; [ ] = remark or other dose. Hits are enriched below; roughly 7.4% of the tested compounds scored in any of these assays. The call rests on the fitted dose curve; in most records, active means well fitted curve in the direction sought with a large enough effect; inconclusive means small, poorly fitted or top-dose-only effect, or another doubt; inactive means no such curve, though single readings can be large; an effect the other way counts as inactive or inconclusive. Potency means the concentration at half of the fitted maximal effect.
SMILES,NPC1 prom act,SMN2 splice up,Rab9 promoter act,FLuc modulator,ELG1 genotoxic,Luc counter
Cc1ccc(NC(=O)CC(=O)Nc2ccc(C)cc2C)c(C)c1,1%,/,-6%,1%,1%,/
Cc1ccc(C(=O)O)cc1Nc1nc2ccccc2n2nnnc12,/,?,/,17µM*,/,/
O=C(OCC(=O)N1CCc2ccccc2C1)c1cccnc1Cl,27%,3%,?,15µM*,?,4%
O=C(COc1ccccc1Cl)Nc1ccccc1C(=O)Nc1cccc(C(=O)O)c1,?,/,?,7.6µM*,?,/
Cc1cc(F)c(Nc2ncnc3cc(OCc4ccccc4)ccc23)cc1O,/,/,/,/,/,3%[39.9 µM]
CCCC(=O)Nc1ccc(NC(=O)c2ccco2)cn1,27%,/,?,?,?,/
O=C1[C@H]2[C@H]3C=C[C@@H](C4[C@H]3[C@@H]3C(=O)N(CN5CCSCC5)C(=O)[C@H]43)[C@H]2C(=O)N1CN1CCSCC1 (stereo not given in full),/,-19%[9.22 µM],/,/,/,-5%[7.66 µM]
CCN(CC)C(=O)COc1ccc(/C(C)=N/NC(=O)c2ccccc2O)cc1,13%,-16%,?,6.7µM*,18%,1%
CCOc1ccc(NC(=S)NC(=O)c2c(Br)cnn2C)c([N+](=O)[O-])c1,8%,3%,17%,6µM*,2%,-1%
COC(=O)C1(Cc2ccccc2)C2c3cc(C(=O)N4CCCC4)n(Cc4ccc(OC(F)(F)F)cc4)c3CC2CN1C(=O)c1ccccc1 (stereo not given),/,-46%,/,/,/,1%
CC(=O)c1ccc(S(=O)(=O)Nc2cccc(-c3ccc(N4CCCCCC4)nn3)c2)cc1,/,/,/,4.8µM*,/,/
Cc1ccccc1C(=O)Nc1ccccn1,/,-19%,/,-13%,/,-1%
Clc1ccc(-n2ncc3c(NCc4ccc5c(c4)OCO5)ncnc32)cc1,10%,-14%,7%,?,?,1%
COC(=O)c1cn(-c2ccccc2)nc1-c1ccc(OC)c(OC)c1,5%,/,0%,21µM*,-1%,/
Oc1ccccc1/C=N/NC(=S)NC1CC2CC1C1C=CCC21 (stereo not given),17%,/,?,5.4µM*,?,/
C/C(=N/NC(=O)c1ccccc1)C(=O)O,3.5µM*,/,3.5µM*,3.4µM*,?,-16%
COc1ccc(N=Nc2cc(-c3ccccc3)ccc2O)cc1,4%,/,0%,24µM*,-2%,/
Cc1c(OCc2nn[nH]n2)ccc2c3c(c(=O)oc12)CCC(C)C3 (stereo not given),23%,-8%,-4%,?,4%,1%
COc1ccc(-c2cc(-c3ccccc3)nc(SCC(=O)Nc3nccs3)c2C#N)cc1,-1%,/,-4%,13µM*,-2%,/
COC(=O)c1ccc(NC(=S)N2CCCC2)cc1,0%,11%,-3%,4%,-8%,3%
Cc1cc(NC(C)c2ccccc2)n2ncc(-c3ccccc3)c2n1 (stereo not given),2.5µM*,/,4µM*,12µM*,?,/
COc1ccc(-n2c(C)cc(C3=NNC(=NC4CC4)SC3)c2C)cc1,-2%,4µM*,0%,5.4µM*,?,-6%
O=C(/C=C/c1ccco1)Nc1cccnc1Cl,4µM*,/,4µM*,15µM*,?,/
C/C(=N/OC(=O)C1CC1)c1cc(-c2ccc(Cl)cc2)no1,?,/,2.8µM*,5.4µM*,?,4%
Cn1c(CN2CCCC2)nc2cc(NC(=O)c3ccco3)ccc21,24%,?,?,?,15µM*,4%
Cn1cc(C(=O)N/N=C/C(Br)=C/c2ccccc2)ccc1=O,1%,4%[1.84 µM],4%,19µM*,12%,2%
COC(=O)c1cc(-c2ccc3ccccc3c2)[nH]c(=O)c1C#N,/,6%[9.22 µM],/,/,/,-2%[7.66 µM]
O=S(=O)(c1cccc2nsnc12)N1CCN(c2ccccc2F)CC1,-4%,/,-8%,0%,-5%,2%
Cc1cc2nn(-c3ccccc3)nc2cc1NC(=O)COc1ccc(Cl)cc1,/,11%,/,1%,/,/
